# Measured values reported in PubChem BioAssay (NCI).
# This is part of a sample that, as a whole, favours compounds with a hit. Of some 83,000 tested, about 20% had one in any assay.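 Interpretation: 100, growth as untreated; towards 0, rising growth inhibition; 0, no net growth; 0 to -100, cell death. Compounds scoring below 10 were considered active.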 A number with no mark means an inactive call. Calls of active or inactive are those of the source.
# Key:
# Test in all cases: NCI-60 one-dose screen, 48 h (100 = growth as untreated, 0 = no growth, -100 = all killed)
# Conditions in all cases: 10 µM
# NCI-H23 lung = tested on: NCI-H23 lung
# NCI-H226 lung = tested on: NCI-H226 lung
# NCI-H322M lung = tested on: NCI-H322M lung
# HOP-62 NSCLC = tested on: HOP-62 NSCLC
# NCI-H460 lung = tested on: NCI-H460 lung
# NCI-H522 lung = tested on: NCI-H522 lung
# A549/ATCC NSCLC = tested on: A549/ATCC NSCLC
# 786-0 renal = tested on: 786-0 renal
# COLO 205 colon = tested on: COLO 205 colon
# DU-145 prostate = tested on: DU-145 prostate
# K-562 leukemia = tested on: K-562 leukemia
# MDA-MB-231 breast = tested on: MDA-MB-231 breast
# RXF 393 renal = tested on: RXF 393 renal
# SF-268 CNS = tested on: SF-268 CNS
# SF-295 CNS = tested on: SF-295 CNS
# SF-539 CNS = tested on: SF-539 CNS
# UACC-257 melanoma = tested on: UACC-257 melanoma
# M14 melanoma = tested on: M14 melanoma
# HCT-15 colon = tested on: HCT-15 colon
# MALME-3M melanoma = tested on: MALME-3M melanoma
Structure (SMILES),growth (NCI-H23 lung),growth (NCI-H226 lung),growth (NCI-H322M lung),growth (HOP-62 NSCLC),growth (NCI-H460 lung),growth (NCI-H522 lung),growth (A549/ATCC NSCLC),growth (786-0 renal),growth (COLO 205 colon),growth (DU-145 prostate),growth (K-562 leukemia),growth (MDA-MB-231 breast),growth (RXF 393 renal),growth (SF-268 CNS),growth (SF-295 CNS),growth (SF-539 CNS),growth (UACC-257 melanoma),growth (M14 melanoma),growth (HCT-15 colon),growth (MALME-3M melanoma)
CCN(CC)CCN1CC(=O)Nc2cc(Cl)ccc21,101%,95.1%,104%,103%,104%,92.7%,102%,115%,102%,120%,120%,116%,122%,108%,103%,105%,102%,93.9%,107%,–
O=C1NC(=O)c2ncccc21,101%,96.3%,106%,109%,111%,171%,98.8%,102%,114%,113%,107%,116%,–,103%,89.7%,101%,102%,99.9%,101%,114%
Nc1ccc2cc(S(=O)(=O)O)cc(O)c2c1N=Nc1ccc(F)cc1,94.6%,107%,104%,109%,115%,100%,109%,100%,111%,118%,119%,112%,119%,114%,110%,95.9%,106%,100%,105%,–
CCCCCCCCN(CCCCCCCC)CCCCCCCCCN1CCCc2cc(OC)ccc21,63.4%,89.7%,95.5%,85%,102%,79.4%,97.2%,98.3%,87.8%,105%,80.4%,89.9%,–,99.9%,88.5%,104%,106%,93.8%,89.3%,104%
CC/C(=N\N=C(/CC)c1ccc(Br)cc1)c1ccc(Br)cc1,86.2%,94%,108%,94.9%,105%,71.5%,98.7%,98.9%,100%,116%,109%,103%,–,103%,93.9%,99.3%,108%,98.3%,85.4%,90.5%
N=c1c2c(-c3ccccc3)c(-c3ccccc3)n(Cc3ccccc3)c2ncn1CCCO,45.7%,46.1%,34.4%,52.9%,8.17% (active),27.8%,17.3%,48.3%,-5.84% (active),34.5%,-0.624% (active),39%,12.7%,41.4%,88.3%,54.1%,-24.9% (active),43.4%,28.1%,–
COc1ccc(-c2ccc3cc(C(=O)Nc4ccc(O)c(C(=O)/C=C/c5cc(OC)c(OC)c(OC)c5)c4)ccc3c2)cc1,94.3%,82.5%,100%,114%,95.9%,87.7%,92.6%,102%,109%,102%,59%,85.6%,93%,105%,101%,103%,97.9%,89.1%,80.4%,–
CCN1CCC(CCOC)(CN2c3ccccc3Sc3ccc(Cl)cc32)C1 (stereo not given),63.5%,73.9%,65.7%,58.3%,24.1%,65.1%,61.1%,48.7%,40%,69.5%,-15.2% (active),35%,37.3%,63.3%,72.4%,78%,24.6%,-65.9% (active),49.1%,–
CCN(CC)CCCC(C)Nc1ccc2ccc(Cl)cc2n1 (stereo not given),98.5%,93.1%,102%,86.9%,102%,92%,98.3%,93.8%,95.7%,114%,95.6%,90.3%,–,96.8%,95.3%,101%,–,103%,–,115%
O=C1OCC2=C1C(c1cccc(Cl)c1)c1cc3c(cc1N2CCO)OCCO3 (stereo not given),19.6%,-5.85% (active),35.3%,26.7%,0.852% (active),-22.4% (active),13.8%,23.7%,-26.9% (active),-35.6% (active),17.5%,-3.22% (active),33.9%,23.1%,-16.5% (active),-3.57% (active),44.6%,12.9%,–,–
NC(=O)SCC(=O)Nc1ccc(S(N)(=O)=O)cc1,106%,93%,121%,101%,108%,105%,103%,107%,107%,112%,108%,106%,99%,106%,107%,100%,101%,105%,109%,–
CN1c2ccccc2[C@]2(Cc3ccccc3)Cc3ccccc3N[C@H]12,91.4%,98.2%,111%,120%,111%,71.7%,109%,106%,118%,115%,92.1%,97.5%,112%,112%,104%,105%,111%,104%,96.3%,–
O=C(CC(NC(=O)OCc1ccccc1)C(=O)OCc1ccccc1)OCc1ccccc1 (stereo not given),106%,106%,99%,94%,101%,89.2%,99.3%,106%,99.1%,111%,112%,123%,125%,103%,110%,111%,94.2%,90.5%,106%,–
NC1=NC(=O)C(c2ccccc2)(c2ccccc2)S1,106%,103%,111%,98.1%,113%,102%,104%,102%,117%,114%,90.8%,104%,109%,113%,112%,111%,110%,107%,101%,–
COc1ccc(-c2nc3sc(-c4ccccc4)c(-c4ccccc4)n3c2/C=C/C(=O)c2ccccn2)cc1,97.4%,84%,112%,134%,87%,6.21% (active),87.7%,98.7%,76.4%,96.7%,66%,75.9%,84%,88%,99.5%,83.7%,87.2%,89%,60.6%,–
Clc1cccc(-c2nc(-c3cccs3)no2)c1,92.8%,100%,114%,97.8%,110%,92%,94.1%,99.6%,114%,120%,102%,81.4%,113%,106%,92.2%,92.6%,110%,105%,47.4%,–
CC(=O)c1cc(Cl)ccc1O,106%,98.1%,101%,107%,101%,118%,101%,104%,112%,105%,103%,100%,106%,104%,94.1%,89.1%,110%,106%,98.9%,–
